# According to PubChem BioAssay AID687043 (Milwaukee Institute for Drug Discovery, 2013):
# In all, about 16,000 compounds went through this assay and about 250 (1.6%) were called active. For the sample, actives were picked, then their nearest neighbours and some compounds at random. Values without a mark were called inactive.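 Rule for the calls: active = inhibition above the average over every tested compound plus 3 SD (cut at about 40% in these data); inactive = the rest.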
# Test system: Hepatitis C virus NS3 helicase
# Experiment: compounds blocking NS3h DNA binding – biochemical, fluorescence polarization, ChemBridge library, primary screen (AID 687043)
# Details: NS3h Cy5-dT15 DNA binding, at 100 µM, hits give high values
row,Compound,inhibition [%]
1,CCN1C(=O)/C(=C\c2cn(CCOc3ccccc3)c3ccccc23)SC1=S,11.7
2,CCCC(=O)Nc1cccc(NC(=O)c2ccc(-c3ccc(Cl)cc3Cl)o2)c1,8.9
3,CS(=O)(=O)N1CCN(C(=O)Cc2ccccc2)CC1,7.7
4,C=CCOc1ccccc1C=C1C(=O)NC(=O)NC1=O,34.9
5,COc1ccc(S(=O)(=O)NCCC(C)C)cc1,4.2
6,O=C(O)COc1ccc2c(=O)c(Oc3ccccc3Br)coc2c1,4.5
7,COc1ccccc1NC(=O)C(=O)NCc1ccccc1,-0.6
8,CC(C)(C)c1ccc(C2C(C(=O)c3ccco3)=C(O)C(=O)N2c2ncc(S(=O)(=O)c3ccc([N+](=O)[O-])cc3)s2)cc1 (stereo not given),9.7
9,O=C(/C=C/c1cccc([N+](=O)[O-])c1)Nc1ccc(O)c(-c2nc3ccccc3o2)c1,12.7
10,N#Cc1c(SCC(=O)c2ccc(Cl)cc2)nc2c(c1-c1ccco1)CCCC2,-2.3
11,COc1ccc(C2(CNC(=O)c3ccc(F)cc3)CCCC2)cc1OC,8.8
12,CCOc1ccc(NC(=O)CC2S/C(=N/N=C3/CCCc4ccccc43)NC2=O)cc1 (stereo not given),16.3
13,CCC(=O)/C=C1\Sc2ccccc2N1CC,-1.3
14,Cc1c(C=O)c(=O)oc2c3c4c(cc12)CCCN4CCC3,1.3
15,CC(=O)Nc1c(C)cc(C2(c3cc(C)c(NC(C)=O)c(C)c3)CCCCC2)cc1C,2.3
16,O=C(NCCN1CCOCC1)/C(=C/c1ccc(F)cc1)NC(=O)c1ccccc1,15.5
17,Cn1c(=O)n(CCOc2ccc(Br)cc2)c2ccccc21,13.9
18,Cc1cc(C)n(C(=O)COc2cccc3ccccc23)n1,7.8
19,Cc1cccc(NC(=O)/C=C/c2ccc(F)cc2)c1,2.2
20,CCCOC(=O)Cc1c(O)c2ccccc2[nH]c1=O,-1.3
21,Cc1cc(I)ccc1NC(=O)COc1ccc(Br)cc1,8
22,Cc1ccccc1NC(=O)C(=O)NCc1ccco1,10.2
23,O=C(Nc1nccs1)c1ccc(NC(=O)C2CCCCC2)cc1,12.5
24,CCOC(=O)C1=C(C)N=c2s/c(=C/c3c[nH]c4ccccc34)c(=O)n2C1c1ccc(F)cc1 (stereo not given),-6.3
25,O=C1CS/C(=N/N=C\c2ccc([N+](=O)[O-])cc2)N1c1ccc(O)cc1,9.1
26,O=S(=O)(Nc1ccc(O)c(-c2c(O)ccc3ccccc23)c1)c1cc(Cl)ccc1Cl,4.2
27,O=C(Nc1c(F)cc(F)cc1Br)c1cc2n(n1)C(C(F)(F)F)CC(c1cccs1)N2 (stereo not given),11.4
28,Cn1c(=O)c2c(nc(Sc3ncn[nH]3)n2C)n(C)c1=O,-6.5
29,CCOc1ccc(C2(Cc3ccccc3)C(=O)c3ccccc3C2=O)cc1,5.5
30,CCOC(=O)C1=C(C)N=c2s/c(=C\c3ccc(F)cc3)c(=O)n2C1c1cccc(OC)c1 (stereo not given),10
